Log fold change Tl+ flux data for 14 compounds are collected here from PubChem BioAssay.

Each structure is given as a SMILES string. A number with no mark means an inactive call. Active and inactive are the calls of the source.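 Rule for the calls: active = thallium flux through the channel raised or lowered by more than 3 SD from vehicle-only wells, actives on both sides; inactive = the rest.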

Assay in all cases: modulators of BK channel variants, profiling panel, selectivity assay, cell-based, U2OS BacMam, thallium flux, beta subunits (AID 1259406);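 note: initial slope of Thallos dye fluorescence rise after thallium is added; log ratio against the mean of 0.3% DMSO vehicle wells on the same plate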
One experiment concerns F380Y. The note with it: at 30 µM.
In another experiment the test system is F380Y/beta1. The note with it: at 30 µM.
The next experiment has as its system F380Y/beta2Delta. The note with it: at 30 µM.
The next experiment deals with F380Y/beta4. The note with it: at 30 µM.
Experiment [1] deals with Calcium-activated potassium channel subunit alpha-1 (Homo sapiens) + Leucine-rich repeat-containing protein 26 (Homo sapiens) (UniProt Q12791+Q2I0M4). The note with it: F380Y/Slo1WT/gamma1, at 30 µM.
Calcium-activated potassium channel subunit alpha-1 (Homo sapiens) + Leucine-rich repeat-containing protein 26 (Homo sapiens), sequence (Q2I0M4 whole entry, looked up, one chain of several): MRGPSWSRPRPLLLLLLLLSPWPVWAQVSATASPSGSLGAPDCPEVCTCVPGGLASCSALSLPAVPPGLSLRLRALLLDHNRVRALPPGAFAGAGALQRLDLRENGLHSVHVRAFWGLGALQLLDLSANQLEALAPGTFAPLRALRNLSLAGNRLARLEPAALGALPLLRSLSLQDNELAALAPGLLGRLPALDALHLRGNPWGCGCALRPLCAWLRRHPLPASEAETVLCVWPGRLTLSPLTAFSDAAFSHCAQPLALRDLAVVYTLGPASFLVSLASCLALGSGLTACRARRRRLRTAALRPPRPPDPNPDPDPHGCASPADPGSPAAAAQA
The next experiment concerns R275C. The note with it: at 30 µM.
The subject of the next experiment is R275C/beta1. The note with it: at 30 µM.
The test system of the next experiment is R275C/beta2Delta. The note with it: at 30 µM.
The test system of a further experiment is R275C/beta4. The note with it: at 30 µM.
Another experiment relates to R275C/Slo1WT/beta2. The note with it: at 30 µM.

Take `CN(C)c1ccc(C=NNC(N)=S)c(Cl)c1`: the log fold change Tl+ flux was 0.178 (active) in the experiment with F380Y; 0.329 (active) in the experiment with F380Y/beta1; 0.177 (active) with F380Y/beta2Delta; 0.174 (active) with F380Y/beta4; -0.221 (active) in experiment [1]; -0.509 (active) in the experiment with R275C. The log fold change Tl+ flux in the experiment on R275C/beta1 was -0.285 (active); with R275C/beta2Delta, -0.0612; in the experiment on R275C/beta4, -0.244 (active); with R275C/Slo1WT/beta2 it was -0.154 (active).
Consider `Cn1c(Sc2cnc(=S)[nH]c2-c2ccc(Cl)cc2)nnc1C(F)(F)F`, for which the log fold change Tl+ flux in the experiment with F380Y was 0.000803; with F380Y/beta1 it was 0.0224; with F380Y/beta2Delta, 0.000625; in the experiment on F380Y/beta4 it was -0.0336; in [1], 0.0434; in the experiment on R275C it was -0.0138. The log fold change Tl+ flux in the experiment on R275C/beta1 was -0.00364; with R275C/beta2Delta it was -0.0183; in the experiment on R275C/beta4 it was 0.0272; in the experiment on R275C/Slo1WT/beta2 it was 0.0806.
On to `Cc1noc(C=Cc2sccc2C2OCCO2)c1[N+](=O)[O-]`, for which the log fold change Tl+ flux in the experiment on F380Y is 0.00373; in the experiment with F380Y/beta1, 0.00792; in the experiment on F380Y/beta2Delta, -0.0403; in the experiment on F380Y/beta4 it was -0.0687; in experiment [1] it was -0.0936; in the experiment on R275C, 0.00445. Besides, the log fold change Tl+ flux was -0.0604 with R275C/beta1, -0.0701 in the experiment on R275C/beta2Delta, -0.00776 with R275C/beta4 and -0.000775 in the experiment on R275C/Slo1WT/beta2.
In the case of `COc1ccc(C(C)=NO)cc1CN1CCCC1`, the log fold change Tl+ flux is 0.00748 in the experiment with F380Y; 0.0291 in the experiment with F380Y/beta1; 0.0236 in the experiment on F380Y/beta2Delta; 0.062 with F380Y/beta4; 0.0507 in experiment [1]; 0.0203 in the experiment on R275C. Further, the log fold change Tl+ flux in the experiment with R275C/beta1 was 0.0511; in the experiment with R275C/beta2Delta it was -0.0181; in the experiment on R275C/beta4, -0.0237; in the experiment with R275C/Slo1WT/beta2, 0.0863.
Consider `O=C(Nc1csc(Cc2c(Cl)cccc2Cl)n1)NN1CCOCC1`, for which the log fold change Tl+ flux was 0.0786 in the experiment with F380Y; 0.0031 in the experiment on F380Y/beta1; 0.0515 in the experiment on F380Y/beta2Delta; 0.11 (active) in the experiment with F380Y/beta4; -0.0174 in [1]; -0.0115 with R275C. For the same compound, the log fold change Tl+ flux in the experiment on R275C/beta1 was 0.0073; in the experiment with R275C/beta2Delta it was 0.0159; in the experiment on R275C/beta4 it was 0.00549; in the experiment with R275C/Slo1WT/beta2, -0.0281.
As for `Cn1c(SCc2ccc(C(F)(F)F)cc2)nnc1C(F)(F)F`, the log fold change Tl+ flux is -0.0854 in the experiment on F380Y; 0.00114 with F380Y/beta1; -0.0293 in the experiment on F380Y/beta2Delta; 0.0223 in the experiment with F380Y/beta4; -0.00125 in experiment [1]; -0.0523 in the experiment on R275C. Besides, the log fold change Tl+ flux in the experiment on R275C/beta1 is -0.14 (active); with R275C/beta2Delta, -0.0607; in the experiment with R275C/beta4, -0.153 (active); in the experiment on R275C/Slo1WT/beta2 it was -0.00318.
For the compound `O=C1c2cccc3c(Sc4ccccc4)ccc(c23)C(=O)N1CCc1ccccn1`, the log fold change Tl+ flux in the experiment with F380Y is 0.00854; in the experiment on F380Y/beta1 it was -0.00319; in the experiment with F380Y/beta2Delta, -0.0137; in the experiment with F380Y/beta4 it was 0.0446; in experiment [1] it was 0.0111; with R275C it was -0.0274. Moreover, the log fold change Tl+ flux in the experiment on R275C/beta1 was -0.0207; with R275C/beta2Delta it was 0.02; in the experiment with R275C/beta4, -0.00592; with R275C/Slo1WT/beta2, 0.0318.
Take `Cc1cc(NC(=S)N2CCCCCC2)ccc1Br`: the log fold change Tl+ flux in the experiment with F380Y was -0.0478; in the experiment on F380Y/beta1 it was 0.0387; in the experiment on F380Y/beta2Delta, -0.0137; in the experiment on F380Y/beta4, -0.0575; in experiment [1], -0.0699; in the experiment with R275C it was 0.0117. Moreover, the log fold change Tl+ flux is -0.00715 in the experiment with R275C/beta1, -0.0104 with R275C/beta2Delta, 0.081 (active) with R275C/beta4 and -0.00913 in the experiment with R275C/Slo1WT/beta2.
For `COC(=O)C=C1NCC(O)CNC1=O` (stereo not given), the log fold change Tl+ flux was -0.00633 in the experiment with F380Y; -0.0361 with F380Y/beta1; 0.00999 in the experiment with F380Y/beta2Delta; -0.025 with F380Y/beta4; -0.0336 in [1]; 0.0119 in the experiment with R275C. For the same compound, the log fold change Tl+ flux was -0.0456 in the experiment with R275C/beta1, 0.0117 with R275C/beta2Delta, -2.9e-05 in the experiment on R275C/beta4 and 0.0313 in the experiment on R275C/Slo1WT/beta2.
With `CSc1nnc(SCC(=O)c2ccc3c(c2)OCCO3)s1`, the log fold change Tl+ flux with F380Y is -0.00388; in the experiment with F380Y/beta1, -0.019; in the experiment with F380Y/beta2Delta, -0.0362; with F380Y/beta4, -0.049; in experiment [1] it was -0.0346; in the experiment with R275C, -0.06. The log fold change Tl+ flux was -0.119 (active) with R275C/beta1, -0.146 (active) in the experiment with R275C/beta2Delta, -0.0816 (active) with R275C/beta4 and -0.0418 in the experiment on R275C/Slo1WT/beta2.
Turning to `CSc1nc(C=Nc2cccc(Cl)c2)c(O)n1Cc1cccc(Cl)c1`, the log fold change Tl+ flux in the experiment with F380Y was -0.00291; in the experiment with F380Y/beta1 it was 0.208 (active); in the experiment with F380Y/beta2Delta, 0.0623; in the experiment with F380Y/beta4, -0.0889; in experiment [1], 0.0392; in the experiment with R275C, -0.03. Also, the log fold change Tl+ flux is 0.102 in the experiment with R275C/beta1, 0.137 (active) in the experiment on R275C/beta2Delta, 0.11 (active) in the experiment with R275C/beta4 and -0.0459 in the experiment on R275C/Slo1WT/beta2.
For `COC(=O)c1cc(C)nc(Sc2n[nH]c(-c3cc(Cl)cc(Cl)c3)n2)n1`, the log fold change Tl+ flux was -0.0391 with F380Y; 0.0897 (active) with F380Y/beta1; 0.0312 in the experiment on F380Y/beta2Delta; 0.046 with F380Y/beta4; 0.044 in experiment [1]; 0.00719 in the experiment with R275C. Also, the log fold change Tl+ flux in the experiment on R275C/beta1 was 0.0447; in the experiment on R275C/beta2Delta, 0.0581; in the experiment on R275C/beta4, 0.0071; with R275C/Slo1WT/beta2, 0.059.
`CCOC(=O)c1cnc(C(F)(F)F)nc1NN=Cc1c(Cl)cccc1Cl`: the log fold change Tl+ flux was -0.0741 in the experiment with F380Y; 0.0122 in the experiment with F380Y/beta1; -0.0116 in the experiment on F380Y/beta2Delta; 0.00688 in the experiment on F380Y/beta4; -0.0599 in experiment [1]; -0.0944 (active) in the experiment on R275C. The log fold change Tl+ flux in the experiment with R275C/beta1 was -0.124 (active); in the experiment on R275C/beta2Delta, -0.0798; in the experiment with R275C/beta4, -0.0487; in the experiment with R275C/Slo1WT/beta2, -0.0141.
On to `Oc1c(Cl)cc(Cl)cc1C=Nc1nccs1`, for which the log fold change Tl+ flux with F380Y is 0.115 (active); in the experiment on F380Y/beta1, 0.153 (active); with F380Y/beta2Delta, 0.108 (active); in the experiment with F380Y/beta4, 0.105 (active); in experiment [1], 0.0431; in the experiment on R275C, -0.0362. The log fold change Tl+ flux was 0.112 (active) in the experiment with R275C/beta1, 0.0936 (active) with R275C/beta2Delta, 0.0731 in the experiment on R275C/beta4 and 0.0241 in the experiment on R275C/Slo1WT/beta2.
